Source: PubChem BioAssay (NCATS)
Where “and” joins values, the source holds several entries; their conditions need not be identical. Equal entries are not always repeated. Records with an inconclusive call do not appear. Some compounds were tested as several samples or in several runs, with calls that do not always agree. Calls of active or inactive are those of the source. Unless noted, calls come from the whole dose curve; as a rule, active = well fitted curve in the direction sought with a large enough effect; inconclusive = small, poorly fitted or top-dose-only effect, or another doubt; inactive = no such curve, though single readings can be large; an effect the other way counts as inactive or inconclusive.

Tests used:
[1] = S16 Schwann cell viability assay (CellTiter-Glo assay) (AID 624031); settings: S16 rat Schwann cells viability, 24 h; series mostly up to 57.5 µM; note: nearly all actives have a fitted effect of over 70% in size; note: potency is the fitted concentration of half-maximal effect
Summary of the method: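 This viability control uses native rat S16 Schwann cells grown in DMEM plus 10% FBS. After a 24 h compound treatment at 37 °C, CellTiter-Glo luminescence reports ATP content, scaled against DMSO-treated and cell-free wells.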

[2] = S16 Schwann cell PMP22 intronic element firefly luciferase assay (AID 624032); settings: S16 rat Schwann cells, PMP22 element FLuc, 24 h; series mostly up to 57.5 µM; note: nearly all actives have a fitted effect of over 30% in size; note: potency is the fitted concentration of half-maximal effect
Summary of the method: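 Rat S16 Schwann cells stably carrying firefly luciferase driven by a PMP22 intronic element, in 10% FBS, treated 24 h at 37 C. ONE-Glo luminescence normalized to PTC124 control and DMSO (0%); curves classed by r2, magnitude and activity.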

[3] = biological target: Glutaminase kidney isoform, mitochondrial (Homo sapiens) (UniProt O94925); assay: qHTS for Inhibitors of Glutaminase (GLS): LOPAC Validation (AID 624146); settings: glutaminase enzyme activity inhibition; series mostly up to 46.1 µM;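 note: glutamate product detected by oxidase and peroxidase coupled Amplex red fluorescence gain; % is set by controls: 0 for no effect and ±100 for the full control effect; nearly all actives have a fitted effect of over 60% in size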
Summary of the method: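 hKGA; 45 mM KH2PO4 pH 8.2 + 0.02% Tween-20; cpd via pin tool; 1 mM Gln soln; GluOx/HRP/Amplex Red; RT 30 min; fluor. t0 & final.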

[4] = qHTS of Trypanosoma Brucei Inhibitors: LOPAC Validation (AID 624147); settings: purified enzyme assay, luminescence, 45 min; series mostly up to 57.5 µM; note: 0% is about no effect
Summary of the method: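 Screened from lowest to highest concentration, compounds were pinned into TbPYK/substrate mixtures, and ADP (130 uM final) was added. Plates sat at room temperature for 45 min prior to Kinase-Glo Plus detection by luminescence.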

[5] = biological target: Glucagon-like peptide 1 receptor (Homo sapiens) (UniProt P43220); assay: qHTS of GLP-1 Receptor Agonists: LOPAC Validation (AID 624148); settings: GLP-1R agonist cell assay; series mostly up to 46.1 µM;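 note: 0% is about no effect; higher luminescence signal means agonism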
Summary of the method: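 HEK293 cells stably co-expressing GLP-1R and a cAMP-responsive luciferase reporter, plated 12 hours before compound, then incubated 4-6 hr at 37 deg C. Luminescence read 12 min after detection reagent.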

[6] = qHTS of Nrf2 Activators: LOPAC Validation (AID 624149); settings: Nrf2/ARE reporter cell assay; series mostly up to 46.1 µM; note: 0% is about no effect
Summary of the method: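 AREc32_Fluc cells, 1000/well in OPTI-MEM with 5% FBS, grown overnight, then exposed to compounds for 24 hr at 37 deg C, 5% CO2. ARE-driven firefly luciferase read by Steady-Glo luminescence after 30 min at RT.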

[7] = HTS Assay for Allosteric Antagonists of the Human D2 Dopamine Receptor: Hit Validation in HTRF (AID 624455); settings: Cells stably expressing D1 dopamine receptor, inhibition mode; series mostly up to 46.1 µM;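 note: stable D1 dopamine receptor cell line scored for blocking the D1 response; % is set by controls: 0 for no effect and ±100 for the full control effect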
Summary of the method: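 Hit validation in cells stably expressing the D1 dopamine receptor, run in HTRF format. Compounds were tested for their ability to inhibit the D1-mediated response.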

[8] = qHTS assay for small molecule agonists of the antioxidant response element (ARE) signaling pathway (AID 651741; active = well fitted activation curve with a large enough effect in the signal ratio; the % refers to the signal ratio; note: potency is the fitted concentration of half-maximal effect; for activation: % of control where 0% means no effect); settings: HepG2 ARE-bla reporter, beta-lactamase FRET ratio, 16 h; series mostly up to 96 µM
Summary of the method: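 CellSensor ARE-bla HepG2 cells (2,000/well) carrying ARE-driven beta-lactamase, exposed 16 h at 37 C. LiveBLAzer B/G FRET substrate added for 2 h at room temperature; fluorescence intensity read.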

[9] = biological target: Tumor necrosis factor (Homo sapiens) (UniProt P01375); assay: qHTS assay to identify small molecules that stimulate Tumor Necrosis Factor-alpha (TNF-alpha) secretion (AID 651757; active = well fitted curve in the direction sought with a large enough effect in the signal ratio; the % refers to the signal ratio; note: 0% is about no effect); settings: Human cells, HTRF 665/615 ratio; series mostly up to 92.2 µM
Summary of the method: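 THP-1 cells (3000/well) exposed to compounds 17 hrs at 37 C. Secreted TNF-alpha detected by HTRF with cryptate- and XL665-labeled anti-TNF-alpha antibodies after 3 hr at room temperature.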

[10] = qHTS assay for small molecule activators of the p53 signaling pathway (AID 651743; active = well fitted activation curve with a large enough effect in the signal ratio, not every such curve was filed as active; the % refers to the signal ratio; note: % of control where 0% means no effect); settings: HCT-116 p53RE-bla, beta-lactamase FRET ratio, 16 h; stronger effect = higher value
Summary of the method: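 p53RE-bla HCT-116 cells carrying a beta-lactamase reporter under p53 response elements were exposed to compounds for 16 hours at 37 C. Reporter activity read as fluorescence after 2 hours at room temperature with LiveBLAzer B/G FRET substrate.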

[11] = qHTS assay for small molecule activators of the nuclear factor-kappa B (NF-kB) signaling pathway (AID 651749; active = well fitted activation curve with a large enough effect in the signal ratio; the % refers to the signal ratio; note: % of control where 0% means no effect); settings: NF-kB-bla ME-180 cells, beta-lactamase FRET ratio, 16 h; stronger effect = higher value
Summary of the method: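 NF-kB-bla ME-180 cells carrying a beta-lactamase reporter under an NF-kB response element, 2,000 cells/well, exposed to compound for 16 hr at 37C; FRET-based beta-lactamase fluorescence read-out of pathway activation.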

[12] = Cytotoxicity counterscreen for NFkB agonists and antagonists (AID 624476); settings: NFkB reporter cell line viability counterscreen; series mostly up to 46.1 µM;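 note: cells exposed to compound for 48 hours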; note: potency is the fitted concentration of half-maximal effect
[13] = qHTS Assay for Identification of Small Molecule Agonists for NFkB Signaling Pathway. (AID 624478); settings: NFkB pathway reporter cell assay, agonist mode, cells co-stimulated with 10 pM TNF alpha; series mostly up to 46.1 µM; note: 0% is about no effect
Summary of the method: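 NFkB-bla ME-180 cells carry a beta-lactamase reporter. They received compound plus TNF alpha at 10 pM final (its EC50) for 5 h at 37 C. Reporter activity was read as 460/530 nm emission ratio after 2 h LiveBLAzer substrate loading.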

[14] = qHTS Assay for Identification of Small Molecule Antagonists for NFkB Signaling Pathway. (AID 624479; calls by dose curve; note: potency is the fitted concentration of half-maximal effect); settings: NFkB pathway reporter cell assay, antagonist mode; series mostly up to 38.3 µM
[15] = Cell Proliferation Assay against the TMD8 Cell Line (AID 651645); settings: TMD8 DLBCL cell line proliferation/viability; at 46.1 µM (top of the series) unless noted;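 note: cells exposed to compound for 48 h before reading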
Summary of the method: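 TMD8 cells, 500/well in RPMI with 5% FBS, dosed immediately and grown 48 h at 37 C, 5% CO2. CellTiter-Glo luminescence normalised to DMSO 100% and 9.2 uM bortezomib (final) 0%.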

[16] = Cell Proliferation Assay against the TMD8 Cell Line (Caspase readout at 16 hrs) (AID 651712); settings: TMD8 lymphoma cells, caspase activation luminescence; series mostly up to 46.1 µM; note: potency is the fitted concentration of half-maximal effect
Summary of the method: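 TMD8 cells in RPMI with 5% FBS were treated with compound for 16 h at 37 C, then caspase 3/7 activation was read by Caspase-Glo luminescence. Percent activity was scaled to DMSO (0%) and 9.2 uM bortezomib final (100%).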

[17] = S16 Schwann cell PMP22 intronic element beta-lactamase assay (AID 624044; calls by dose curve; note: nearly all actives have a fitted effect of over 15% in size; note: potency is the fitted concentration of half-maximal effect); settings: S16 rat Schwann cells, PMP22 element beta-lactamase FRET, 24 h; series mostly up to 38.3 µM
Summary of the method: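 Rat S16 Schwann cells with beta-Lac driven by a PMP22 intronic element, compound-treated 24 h at 37 °C. LiveBLAzer FRET B/G read: 460 nm normalized to potassium clavulanate vs DMSO; 535 nm FRET as viability; concentration-effect curves classified.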

[18] = qHTS assay for small molecule disruptors of the mitochondrial membrane potential - 1 hr assay (AID 651754; calls by dose curve; note: potency is the fitted concentration of half-maximal effect; nearly all actives have a fitted effect of over 35% in size)
Summary of the method: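 HepG2 cells, attached overnight, were exposed to compound for 1 hr at 37C, then stained 30 min with a potentiometric dye. Ratio of red aggregate (590nm) to green monomer (535nm) fluorescence reports membrane potential; collapse shifts signal toward green.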

[19] = qHTS assay for small molecule disruptors of the mitochondrial membrane potential - 5 hr assay (AID 651755; calls by dose curve; note: potency is the fitted concentration of half-maximal effect; nearly all actives have a fitted effect of over 40% in size); settings: JC-1-type ratio dye; series mostly up to 92.2 µM
Summary of the method: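 HepG2 cells (2,000/well), attached overnight, exposed to compound 5 hr at 37C, then Mito-MPS dye 30 min. Fluorescence read for monomers (490/535 nm) and aggregates (540/590 nm).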

Sequence of Glutaminase kidney isoform, mitochondrial (Homo sapiens) (O94925 whole entry, looked up, canonical isoform): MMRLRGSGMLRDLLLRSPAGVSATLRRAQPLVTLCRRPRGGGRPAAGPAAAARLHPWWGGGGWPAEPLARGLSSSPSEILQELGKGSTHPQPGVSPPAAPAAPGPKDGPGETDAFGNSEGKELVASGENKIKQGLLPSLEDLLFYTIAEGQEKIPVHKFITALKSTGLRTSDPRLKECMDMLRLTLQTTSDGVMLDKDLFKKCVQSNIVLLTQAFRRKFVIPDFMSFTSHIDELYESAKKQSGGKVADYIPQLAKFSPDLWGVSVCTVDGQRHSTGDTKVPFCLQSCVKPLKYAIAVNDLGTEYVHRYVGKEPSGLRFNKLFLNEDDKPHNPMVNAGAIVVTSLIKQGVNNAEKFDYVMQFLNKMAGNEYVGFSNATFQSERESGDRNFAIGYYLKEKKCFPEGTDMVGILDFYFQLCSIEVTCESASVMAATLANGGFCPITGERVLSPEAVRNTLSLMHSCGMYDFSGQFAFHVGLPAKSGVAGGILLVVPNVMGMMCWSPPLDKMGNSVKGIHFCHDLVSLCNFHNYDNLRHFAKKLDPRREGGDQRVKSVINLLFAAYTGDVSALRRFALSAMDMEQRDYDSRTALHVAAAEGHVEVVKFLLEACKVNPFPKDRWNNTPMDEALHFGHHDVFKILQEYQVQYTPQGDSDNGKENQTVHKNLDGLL
Sequence of Glucagon-like peptide 1 receptor (Homo sapiens) (P43220 whole entry, looked up): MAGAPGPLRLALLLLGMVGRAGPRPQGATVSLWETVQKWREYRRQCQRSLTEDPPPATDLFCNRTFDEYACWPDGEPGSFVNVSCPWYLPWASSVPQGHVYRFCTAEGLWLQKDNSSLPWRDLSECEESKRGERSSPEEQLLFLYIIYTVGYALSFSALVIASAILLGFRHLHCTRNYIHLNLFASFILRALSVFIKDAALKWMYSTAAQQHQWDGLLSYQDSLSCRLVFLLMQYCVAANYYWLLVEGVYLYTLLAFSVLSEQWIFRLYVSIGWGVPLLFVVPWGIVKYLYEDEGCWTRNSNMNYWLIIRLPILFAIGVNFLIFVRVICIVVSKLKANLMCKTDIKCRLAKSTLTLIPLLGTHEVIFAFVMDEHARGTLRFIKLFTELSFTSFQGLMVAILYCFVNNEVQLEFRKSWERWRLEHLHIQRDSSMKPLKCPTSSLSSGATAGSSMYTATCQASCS
Sequence of Tumor necrosis factor (Homo sapiens) (P01375 whole entry, looked up): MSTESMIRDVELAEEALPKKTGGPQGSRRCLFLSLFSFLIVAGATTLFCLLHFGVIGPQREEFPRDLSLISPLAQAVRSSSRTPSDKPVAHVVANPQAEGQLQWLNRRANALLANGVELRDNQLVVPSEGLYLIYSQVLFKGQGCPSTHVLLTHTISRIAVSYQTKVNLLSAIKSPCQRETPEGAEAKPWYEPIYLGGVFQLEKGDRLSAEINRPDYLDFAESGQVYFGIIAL

NCCS
inactive: Potency [1] | Potency [2] | Potency [3] | outcome [4] | outcome [5] | outcome [6] | outcome [7]

O=C1NC(=O)C(c2ccccc2)(c2ccccc2)N1
34.4 µM (active) and inactive: Potency [8]
inactive: Potency [1] | Potency [2] | Potency [3] | outcome [4] | outcome [5] | outcome [6] | outcome [7] | outcome [9]

CCN(CC)CCNC(=O)c1ccc(N)cc1
inactive: Potency [1] | Potency [2] | Potency [3] | outcome [4] | outcome [6] | outcome [7]

Cc1cccc(C)c1OCC(C)N (stereo unspecified)
inactive: Potency [1] | Potency [2] | Potency [3] | outcome [4] | outcome [5] | outcome [6] | outcome [7]

Cc1cnc(C(=O)O)c[n+]1[O-]
inactive: Potency [1] | Potency [2]

CC(C)(C)c1ccc(C(O)CCCN2CCC(C(O)(c3ccccc3)c3ccccc3)CC2)cc1 (stereo unspecified)
active: Potency [1] 16.1 µM
inactive: Potency [2] | Potency [3] | outcome [4] | outcome [5] | outcome [7]

CCCNC(=O)NS(=O)(=O)c1ccc(Cl)cc1
inactive: Potency [1] | Potency [2] | Potency [3] | outcome [4] | outcome [5] | outcome [6] | outcome [7] | Potency [8] | activation [10] -1.07% and -0.555% | activation [11] -1.46% and -0.938% | outcome [9]

CN(C)CCC(c1ccccc1)c1ccccn1 (stereo unspecified)
inactive: Potency [1] | Potency [2] | Potency [3] | outcome [4] | outcome [6] | outcome [7] | activation [10] 1.39% | activation [11] -0.458% | outcome [9]
active: Potency [8] 37.6 µM

CC(C)(C)COc1ccc(-n2cc(C(=O)O)cn2)cc1C#N
88.1%: viability (% of control) [15]
inactive: Potency [12] | outcome [13] | Potency [14] | Potency [16]

COc1cc(N2CCC(N3CCN(C)CC3)CC2)ccc1Nc1ncc(Cl)c(Nc2ccccc2S(=O)(=O)C(C)C)n1
inactive: outcome [13]
active: Potency [12] 2.09 µM | Potency [14] 11.9 µM
3.22%: viability (% of control) [15]

O=C(CCCCCCC(=O)Nc1ccccc1)NO
2.92% [at 92.2 µM]: viability (% of control) [15]
inactive: Potency [1] | outcome [13] | Potency [14]
active: Potency [17] 2.24 µM | Potency [12] 38.2 µM | Potency [16] 0.429 µM

O=C(N[C@@H](c1ccccc1)[C@@H]1CCCCN1)c1cccc(C(F)(F)F)c1Cl
74.3%: viability (% of control) [15]
inactive: Potency [12] | outcome [13] | Potency [14]

Clc1ccc(Cn2c(CN3CCCC3)nc3ccccc32)cc1
inactive: Potency [1] | Potency [17] | Potency [3] | outcome [4] | outcome [5] | outcome [6] | outcome [7]

CC/C(=C(\c1ccccc1)c1ccc(OCCN(C)C)cc1)c1ccccc1
inactive: Potency [3] | outcome [4] | outcome [5] | outcome [6] | outcome [7] | outcome [9]
active: Potency [1] 32.2 µM

COC(=O)[C@@H]1[C@H]2C[C@H]3c4[nH]c5ccccc5c4CCN3C[C@@H]2CC[C@@H]1O
inactive: Potency [3] | outcome [4] | outcome [5] | outcome [6] | outcome [7]

O=C(NCCN1CCOCC1)c1ccc(Cl)cc1
inactive: Potency [2] | Potency [3] | outcome [4] | outcome [5] | outcome [6] | outcome [7]

O=c1c(-c2ccc(O)cc2)coc2cc(O)ccc12
active: Potency [8] 27.3 µM and 42.2 µM | Potency [18] 18.8 µM | Potency [19] 21.1 µM
inactive: Potency [3] | outcome [4] | outcome [5] | outcome [6] | outcome [7] | activation [10] -1.55% and 1.43% | activation [11] -0.613% and -0.223% | outcome [9]

O=C(O)c1cc(-c2ccccc2)nc2ccccc12
inactive: Potency [1] | Potency [2] | activation [10] -1.06% | activation [11] -3.75%

COc1cccc(-c2cc(=O)c3ccccc3o2)c1N
inactive: Potency [3] | outcome [4] | outcome [5] | outcome [6] | outcome [7]

COc1ccc(Cc2nccc3cc(OC)c(OC)cc23)cc1OC
inactive: Potency [1] | Potency [3] | outcome [4] | outcome [6] | outcome [7]

CN(C)Cc1ccc(-c2nc3cccc4c3n2CCNC4=O)cc1
active: Potency [14] 23.7 µM
inactive: Potency [12] | outcome [13]
17%: viability (% of control) [15]

CC(=O)Nc1ccc([C@H](C)C(=O)Nc2ncc(C(C)C)s2)cc1
-0.0002%: viability (% of control) [15]
inactive: outcome [13]
active: Potency [12] 0.935 µM | Potency [14] 0.335 µM

Cc1nc(N)sc1-c1ccnc(Nc2ccc(N3CCOCC3)cc2)n1
active: Potency [14] 2.66 µM
4.33%: viability (% of control) [15]
inactive: Potency [12] | outcome [13]

O=C(O)c1ccc(-c2cc3cccnc3c(-c3ccc4nonc4c3)n2)cc1
111%: viability (% of control) [15]
inactive: Potency [12] | outcome [13] | Potency [14] | Potency [16]

O=C1Nc2ccc(Cl)cc2C(C#CC2CC2)(C(F)(F)F)O1 (stereo unspecified)
inactive: Potency [1] | Potency [17] | outcome [13]
active: Potency [14] 30.6 µM

COCCCCC(=NOCCN)c1ccc(C(F)(F)F)cc1
inactive: Potency [2] | Potency [17]

COc1cc2ncnc(Nc3ccc(F)c(Cl)c3)c2cc1OCCCN1CCOCC1
inactive: Potency [17] | Potency [12] | outcome [13]
50.3%: viability (% of control) [15]
active: Potency [2] 36.1 µM
